# Records with an inconclusive call do not appear. Active and inactive are the calls of the source. The calls were made as follows, unless noted: active = hit-call score of the fitted dose curve at least 0.9, where 1 is the maximum; inconclusive = response in the unintended direction; inactive = score below 0.9.
# How the values were obtained:
# [1] = biological target: human RAR-related Orphan Receptor gamma (RORg), RORC (gene 6097) (UniProt P51449); assay: ATG_RORg_TRANS: Attagene TRANS-FACTORIAL HepG2 Assay for human RAR-related Orphan Receptor gamma (RORg) (AID 2283011)
# Chain of human RAR-related Orphan Receptor gamma (RORg), RORC (gene 6097) (P51449 whole entry, looked up, the tested form may be a part): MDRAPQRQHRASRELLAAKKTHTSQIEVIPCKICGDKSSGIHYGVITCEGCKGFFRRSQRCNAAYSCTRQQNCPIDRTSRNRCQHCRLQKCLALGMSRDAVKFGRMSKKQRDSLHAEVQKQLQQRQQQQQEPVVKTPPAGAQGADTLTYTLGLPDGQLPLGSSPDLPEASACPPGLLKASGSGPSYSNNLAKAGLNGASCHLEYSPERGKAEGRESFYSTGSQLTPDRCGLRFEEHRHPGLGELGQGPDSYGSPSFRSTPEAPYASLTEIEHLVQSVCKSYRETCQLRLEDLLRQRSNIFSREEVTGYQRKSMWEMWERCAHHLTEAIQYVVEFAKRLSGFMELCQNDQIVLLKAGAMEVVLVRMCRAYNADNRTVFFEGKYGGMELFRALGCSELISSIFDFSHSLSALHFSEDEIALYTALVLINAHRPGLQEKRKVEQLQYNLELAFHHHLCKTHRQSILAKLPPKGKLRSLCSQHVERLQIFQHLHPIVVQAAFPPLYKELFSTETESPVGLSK
# Summary of the method: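 Reporter transcripts from a transfected RORg-GAL4 chimera in HepG2 cells were quantified 24 h after dosing by RT-PCR, 6-FAM labelling, HpaI digestion and capillary electrophoresis; increases over DMSO baseline were fitted.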
# [2] = biological target: Retinoic acid receptor RXR-alpha (Homo sapiens) (UniProt P19793); assay: ATG_RXRa_TRANS: Attagene TRANS-FACTORIAL HepG2 Assay for human Retinoid X Receptor alpha (RXRa) (AID 2283012)
# Chain of Retinoic acid receptor RXR-alpha (Homo sapiens) (P19793 whole entry, looked up, the tested form may be a part): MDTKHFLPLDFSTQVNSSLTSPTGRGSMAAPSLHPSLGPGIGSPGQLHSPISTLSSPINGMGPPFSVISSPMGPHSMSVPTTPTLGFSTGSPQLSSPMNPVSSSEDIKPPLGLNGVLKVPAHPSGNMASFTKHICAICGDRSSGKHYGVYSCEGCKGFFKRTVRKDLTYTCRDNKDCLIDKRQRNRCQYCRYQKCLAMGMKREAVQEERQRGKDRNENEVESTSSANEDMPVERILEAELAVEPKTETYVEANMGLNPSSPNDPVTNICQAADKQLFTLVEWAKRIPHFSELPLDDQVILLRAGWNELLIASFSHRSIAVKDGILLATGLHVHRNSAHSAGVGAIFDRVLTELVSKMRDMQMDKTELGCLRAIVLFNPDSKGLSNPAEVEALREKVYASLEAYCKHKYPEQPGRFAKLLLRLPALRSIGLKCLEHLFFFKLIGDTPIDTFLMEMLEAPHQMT
# Summary of the method: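 Cells (HepG2) carried transiently transfected GAL4-responsive reporter units. Following a 24 h chemical incubation, reporter mRNA induction was read via RT-PCR fragment analysis; DMSO served as negative control and baseline.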
# [3] = biological target: human Retinoid X Receptor beta (RXRb), RXRB (gene 6257) (UniProt P28702); assay: ATG_RXRb_TRANS: Attagene TRANS-FACTORIAL HepG2 Assay for human Retinoid X Receptor beta (RXRb) (AID 2283013)
# Chain of human Retinoid X Receptor beta (RXRb), RXRB (gene 6257) (P28702 whole entry, looked up): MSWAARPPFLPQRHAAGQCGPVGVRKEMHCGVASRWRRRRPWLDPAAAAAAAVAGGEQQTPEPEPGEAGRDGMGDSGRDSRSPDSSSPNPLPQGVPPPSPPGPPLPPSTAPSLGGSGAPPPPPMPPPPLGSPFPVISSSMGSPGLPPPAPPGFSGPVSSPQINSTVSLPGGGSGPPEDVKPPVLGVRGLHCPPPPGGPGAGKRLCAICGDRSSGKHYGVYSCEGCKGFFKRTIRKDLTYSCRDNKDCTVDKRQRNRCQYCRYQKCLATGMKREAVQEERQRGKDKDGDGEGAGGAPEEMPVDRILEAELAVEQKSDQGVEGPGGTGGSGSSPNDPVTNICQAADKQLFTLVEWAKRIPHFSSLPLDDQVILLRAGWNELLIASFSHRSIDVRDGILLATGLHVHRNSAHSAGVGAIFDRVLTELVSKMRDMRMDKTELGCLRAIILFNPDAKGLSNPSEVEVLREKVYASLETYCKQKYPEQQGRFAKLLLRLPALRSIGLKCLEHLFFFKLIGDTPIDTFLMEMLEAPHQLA
# Summary of the method: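 Multiplexed TRANS reporter assay in HepG2; 24 h dosing; reporter mRNA by RT-PCR/CE fluorescence; gain-of-signal relative to DMSO.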
# [4] = biological target: human Thyroid Receptor alpha (THRa1), THRA (gene 7067) (UniProt P10827); assay: ATG_THRa1_TRANS: Attagene TRANS-FACTORIAL HepG2 Assay for human Thyroid Receptor alpha (THRa1) (AID 2283014)
# Chain of human Thyroid Receptor alpha (THRa1), THRA (gene 7067) (P10827 whole entry, looked up, the tested form may be a part): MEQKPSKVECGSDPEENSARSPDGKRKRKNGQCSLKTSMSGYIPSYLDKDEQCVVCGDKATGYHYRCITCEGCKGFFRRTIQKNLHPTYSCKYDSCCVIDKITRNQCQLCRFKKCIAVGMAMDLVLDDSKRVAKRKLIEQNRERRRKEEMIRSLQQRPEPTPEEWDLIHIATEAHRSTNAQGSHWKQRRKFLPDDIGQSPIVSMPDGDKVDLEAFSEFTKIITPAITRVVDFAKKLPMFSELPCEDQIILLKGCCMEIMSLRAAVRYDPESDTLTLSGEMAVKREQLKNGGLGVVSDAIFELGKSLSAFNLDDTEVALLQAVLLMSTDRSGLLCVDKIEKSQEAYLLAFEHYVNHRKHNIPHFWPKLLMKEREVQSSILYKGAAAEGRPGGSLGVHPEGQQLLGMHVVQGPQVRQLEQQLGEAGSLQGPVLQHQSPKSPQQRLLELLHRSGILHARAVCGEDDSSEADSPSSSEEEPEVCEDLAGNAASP
# Summary of the method: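 Transcripts from GAL4-UAS-driven reporters, measured after 24 h compound exposure by RT-PCR plus capillary electrophoresis of 6-FAM-labeled fragments, were fitted for gain of signal relative to DMSO. Cells: transiently transfected HepG2 expressing NR-Gal4 chimeras.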
# [5] = read-out: E-selectin (Homo sapiens) (UniProt P16581); assay: BSK_3C_Eselectin: BioMAP Diversity Plus: 3C Assay for Eselectin Biomarker Activity (AID 2283015; active = hit-call score of the fitted dose curve at least 0.9, where 1 is the maximum; inactive = score below 0.9;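 also: cell surface E-selectin protein quantified by ELISA 24 h after dosing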); conditions: primary human endothelial cells (HUVEC); actives raise or lower the signal
# Summary of the method: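 E-selectin ELISA readout, fitted bidirectionally relative to DMSO, taken 24 h post-dosing in HUVEC cultures of the 3C system. Overt cytotoxicity tracked with sulforhodamine B staining of parallel wells.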
# [6] = read-out: Monocyte Chemoattractant Protein-1 (MCP1), CCL2 (gene 6347); assay: BSK_3C_MCP1: BioMAP Diversity Plus: 3C Assay for Monocyte Chemoattractant Protein-1 (MCP1) Biomarker Activity (AID 2283017; active = hit-call score of the fitted dose curve at least 0.9, where 1 is the maximum; inactive = score below 0.9); conditions: primary human endothelial cells (HUVEC); actives raise or lower the signal
# Summary of the method: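 MCP-1 was measured by ELISA 24 h after dosing in primary HUVEC 3C cultures and fitted in both directions relative to DMSO; cytotoxicity was checked by SRB total-protein staining in parallel wells.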
# [7] = read-out: Monocyte Chemoattractant Protein-1 (MCP1), CCL2 (gene 6347); assay: BSK_4H_MCP1: BioMAP Diversity Plus: 4H Assay for Monocyte Chemoattractant Protein-1 (MCP1) Biomarker Activity (AID 2283018; active = hit-call score of the fitted dose curve at least 0.9, where 1 is the maximum; inactive = score below 0.9); conditions: primary human endothelial cells (HUVEC); actives raise or lower the signal
# Summary of the method: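 Readout: MCP-1 ELISA on compound-treated HUVEC, sampled 24 h post-dosing. Baseline and negative control DMSO; bidirectional fit. Overt toxicity checked alongside by sulforhodamine B protein staining at time of biomarker measurement.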
# [8] = read-out: Human Leukocyte Antigen - DR isotype (HLADR), HLA-DRA (gene 3122); assay: BSK_3C_HLADR: BioMAP Diversity Plus: 3C Assay for Human Leukocyte Antigen - DR isotype (HLADR) Biomarker Activity (AID 2283019; active = hit-call score of the fitted dose curve at least 0.9, where 1 is the maximum; inactive = score below 0.9;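 also: ELISA of cell-surface HLA-DR on HUVEC 24 h after dosing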); conditions: primary human endothelial cells (HUVEC); actives raise or lower the signal
# Summary of the method: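 Bidirectional fitting against DMSO was applied to the HLA-DR ELISA signal from human umbilical vein endothelial cells, 24 h post-dose. Cytotoxicity came from parallel SRB total-protein staining; 3C proliferation was counted by SRB at 48 h.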
# Chain of E-selectin (Homo sapiens) (P16581 whole entry, looked up): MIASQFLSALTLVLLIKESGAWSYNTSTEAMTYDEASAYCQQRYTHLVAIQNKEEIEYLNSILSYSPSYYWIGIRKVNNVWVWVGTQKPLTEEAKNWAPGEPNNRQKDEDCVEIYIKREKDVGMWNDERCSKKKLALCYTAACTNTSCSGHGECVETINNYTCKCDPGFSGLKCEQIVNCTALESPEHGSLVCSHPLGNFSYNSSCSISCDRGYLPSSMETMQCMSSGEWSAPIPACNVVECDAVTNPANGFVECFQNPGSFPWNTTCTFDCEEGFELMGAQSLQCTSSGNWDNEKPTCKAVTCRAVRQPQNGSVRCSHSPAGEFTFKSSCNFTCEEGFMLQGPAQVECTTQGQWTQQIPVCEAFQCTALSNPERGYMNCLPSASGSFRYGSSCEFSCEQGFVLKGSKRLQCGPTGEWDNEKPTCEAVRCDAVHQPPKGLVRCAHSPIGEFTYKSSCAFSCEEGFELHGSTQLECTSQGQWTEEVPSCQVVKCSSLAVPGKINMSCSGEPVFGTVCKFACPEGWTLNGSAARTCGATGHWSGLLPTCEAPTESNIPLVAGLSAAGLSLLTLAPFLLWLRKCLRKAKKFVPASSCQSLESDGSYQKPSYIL
smiles,measurement,setting,value
Brc1cc(Br)cc(Br)c1,outcome,[1],inactive
same,outcome,[2],inactive
same,AC50,[3],59.7 µM (active)
same,outcome,[4],inactive
CCCc1ccc(O)cc1,outcome,[1],inactive
same,outcome,[2],inactive
same,outcome,[3],inactive
CC(=O)C1C(=O)C=C(C)OC1=O (configuration not stated),outcome,[1],inactive
same,outcome,[2],inactive
same,outcome,[4],inactive
CN(C)c1ccc(C=O)cc1,outcome,[1],inactive
same,outcome,[3],inactive
same,outcome,[4],inactive
CC(C)(O)C(=O)c1ccc(OCCO)cc1,outcome,[1],inactive
same,outcome,[2],inactive
CC(C)COC(=O)c1ccccc1O,outcome,[1],inactive
same,outcome,[2],inactive
same,outcome,[3],inactive
same,outcome,[4],inactive
CCCCCCCCOS(=O)(=O)O,outcome,[1],inactive
same,outcome,[2],inactive
same,AC50,[3],100 µM (active)
O=C(O)c1ccccc1O,outcome,[1],inactive
same,outcome,[2],inactive
CC(=O)Oc1c(C)c(C)c2c(c1C)CC[C@@](C)(CCC[C@H](C)CCC[C@H](C)CCCC(C)C)O2,outcome,[1],inactive
same,outcome,[3],inactive
same,outcome,[4],inactive
S=c1[nH][nH]c(=S)s1,outcome,[1],inactive
same,outcome,[2],inactive
same,outcome,[3],inactive
same,outcome,[4],inactive
C[N+](C)(C)CCO,outcome,[1],inactive
same,outcome,[2],inactive
CC(C)(CO)CO,outcome,[5],inactive
same,outcome,[6],inactive
same,outcome,[7],inactive
same,outcome,[8],inactive

# — PubChem BioAssay (EPA / NIEHS)
